Compound activity from PubChem BioAssay.
This is a sample that favours compounds with a hit; in the whole collection about 0.77% have one here.
NS1 function inh: blocks influenza NS1 protein function; Potency, µM (titrated, usually from 46.1 µM), for inactives: at the highest dose activity, positive = more growth; hit rate 0.4% among 270,000; AID 2326; calls by dose curve; also: actives are rising curves; nearly all actives have a fitted effect of over 50% in size
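Compounds were scored for reversing the slow growth caused by influenza A NS1 in S. cerevisiae, measured by optical density at 600 nm. Assay medium contained 2% galactose at pH 6.0; NS1-free yeast of the same strain were the positive control.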
TbPYK inhibitor: blocks Trypanosoma brucei pyruvate kinase; TbPYK enzyme, Kinase-Glo Plus ATP luminescence, 45 min; AID 624173; hit rate 0.12% among 410,000; Potency, µM (top dose mostly 76.8 µM), inactives show top-dose activity, negative = inhibition, hits mostly inhibitors; also: % is scaled to controls: 0 for no effect and ±100 for the full control effect; nearly all actives have a fitted effect of over 50% in size
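Enzyme and substrate buffer are dispensed first and compound is pin-transferred. ADP at 130 uM final then starts the reaction, which runs 45 min at room temperature. Detection reagent is added for 10 min before luminescence is imaged.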
RE007 growth inh: less growth of the S. pombe RE007 Vpr strain; hit rate 0.21% among 360,000; Potency, µM (highest dose often 92.2 µM), inactives show at the top dose activity change, negative = less growth, most hits filed as inhibitors; S. pombe RE007 Vpr strain, BacTiter-Glo ATP luminescence, 24 h; active = well fitted falling curve with a large enough effect; inconclusive = small, poorly fitted or top-dose-only effect; inactive = no such curve, though single readings can be large or run the other way; also: % is scaled to controls: 0 for no effect and ±100 for the full control effect; nearly all actives have a fitted effect of over 50% in size
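Fission yeast RE007 carrying one integrated HIV-1 vpr copy, seeded at OD 0.01 in PMG+AL medium with 23 nL pinned compound. Grown 24 h at 30 degrees; viability read by BacTiter-Glo luminescence after 5 min.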
LmPK inhibitor: inhibitors of Leishmania mexicana pyruvate kinase. Q27686. AID 1721. Potency, µM (highest dose often 57.5 µM), for the others: at the highest dose activity change, negative = inhibition, hits mostly inhibitors. hit rate 0.37% among 290,000. purified LmPK, Kinase-Glo ATP luminescence, 1 h; also: % is scaled to controls: 0 for no effect and ±100 for the full control effect
Target sequence (Q27686 whole entry, looked up): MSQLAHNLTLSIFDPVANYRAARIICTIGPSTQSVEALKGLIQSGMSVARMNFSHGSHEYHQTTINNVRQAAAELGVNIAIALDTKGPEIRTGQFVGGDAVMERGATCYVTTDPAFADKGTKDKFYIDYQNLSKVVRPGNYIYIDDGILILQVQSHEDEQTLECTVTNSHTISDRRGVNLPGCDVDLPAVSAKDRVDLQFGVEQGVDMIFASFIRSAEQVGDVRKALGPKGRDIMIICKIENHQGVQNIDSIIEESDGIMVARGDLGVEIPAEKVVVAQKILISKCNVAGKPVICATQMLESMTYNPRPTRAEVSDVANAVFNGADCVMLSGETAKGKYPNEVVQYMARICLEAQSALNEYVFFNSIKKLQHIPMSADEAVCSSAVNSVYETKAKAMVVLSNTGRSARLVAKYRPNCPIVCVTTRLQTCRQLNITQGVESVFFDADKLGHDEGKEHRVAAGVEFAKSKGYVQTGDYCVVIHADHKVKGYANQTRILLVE
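0.1 nM LmPK, 0.5 mM PEP, 0.1 mM ADP; 50 mM imidazole pH 7.2, 7 mM MgCl2, 50 mM KCl; 1 h RT. Kinase-Glo luminescence readout, normalized to no-enzyme (full inhibition) and uninhibited wells.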
An asterisk follows results filed as active; u = inconclusive; x = no result given; [ ] = another dose, or the depositor's remark. Unless noted, calls follow the shape of the dose curve; as a rule, active = well fitted curve in the direction sought with a large enough effect; inconclusive = small, poorly fitted or top-dose-only effect, or another doubt; inactive = no such curve, though single readings can be large; an effect the other way counts as inactive or inconclusive. Potency is read from the fitted curve at half-maximal effect.

SMILES	NS1 function inh	TbPYK inhibitor	RE007 growth inh	LmPK inhibitor
COc1ccc2cc(C(=O)CCC(=O)O)ccc2c1	-6%	x	x	x
CCOCCCn1c(-c2ccc(Cl)cc2)n[nH]c1=S	9%	8.9µM*	-15%	u
CCn1c(C)nc2cc(C(=O)NNC(=O)c3ccc(C)cc3)ccc21	x	u	-19%	x
CCOc1ccc(CCNC(=O)c2cc3cccc4c3n2CCS4)cc1	x	-5%[15.4 µM]	x	x
CCOc1ccccc1NC(=O)C1CCN(S(=O)(=O)Cc2ccccc2)CC1	x	1%	x	x
O=C(/C=C/Nc1ccccc1F)c1cccs1	-19%	u	-25%	16µM*
COc1cc(/C=C/C(=O)O)cc(S(=O)(=O)Nc2ccc3[nH]c(=O)[nH]c3c2)c1OC	10%	-4%	11%	-7%
CCOC(=O)c1ccc(NC(=O)c2cnn(-c3ccc(C)cc3C)c2C2CCN(C(=O)OC(C)(C)C)CC2)cc1	x	-10%	x	x
COc1cccc(NC(=O)C2CCN(c3nc4ccccc4nc3C(F)(F)F)CC2)c1	x	0%	x	x
S=c1[nH]nc(-c2ccc(Br)o2)n1Cc1ccccc1	-15%	10µM*	-14%	u
O=C1C(SCCO)=C(SCCO)C(=O)c2ccccc21	-36%	4µM*	-16%	x
O=C(OCc1csc(-c2ccccc2)n1)c1cccs1	-76%	-12%	-9%	-19%
CCOC(=O)C1(CCCc2ccccc2)CCN(C(=O)CCC2=NNC(=O)CC2)CC1	2%	3%	9%	9%
O=C1NC(=O)C(=Cc2ccc(-c3ccccc3[N+](=O)[O-])o2)C(=O)N1	-12%	16µM*	5%	-18%
S=C1SCN(Cc2ccco2)CN1Cc1ccco1	-64%	-9%	35µM*	-6%
COc1cc(-c2n[nH]c(=S)n2-c2ccc(C)cc2)cc(OC)c1OC	1%	8.9µM*	9%	9%
CC(C)(C)C1C/C(=C/c2ccccn2)C(=O)/C(=C/c2ccccn2)C1 (stereo not drawn)	x	6%	-11%	0%
Cc1ccc2nc(/N=C(\N)NC(=O)N3c4ccccc4Sc4ccccc43)nc(C)c2c1	-8%	-11%	-8%	7%
O=C(CCNc1ccc(F)cc1)c1cccc([N+](=O)[O-])c1	-32%	-6%	18µM*	6%
O=C(O)[C@H](CC(=O)N1C[C@H]2CCCC[C@H]2C1)Cc1ccccc1	x	-4%	x	x
Cc1ccc(Nc2c(-c3ccc(N(C)C)cc3)nc3ccccn23)cc1	x	-6%	x	x
CCc1cc(-c2n[nH]c(=S)n2CC)cs1	6%	10µM*	42%	-22%
CCCCCCCC(=O)CC[C@H]1[C@@H](C/C=C/CCCC(=O)OC(C)C)[C@@H](O)C[C@H]1O	x	-8%	x	x
c1ccc(-c2cnc(-c3ccc(-c4ncc(-c5ccccc5)o4)cc3)o2)cc1	-8%	x	x	x
COc1ccc2nc(Nc3ccccc3OC)sc2c1	x	2%	u	18µM*
SMILES	NS1 function inh	TbPYK inhibitor	RE007 growth inh	LmPK inhibitor
N=C1SCC(=O)N1c1ncc(Cc2ccccc2Cl)s1	-54%	-9%	u	-3%
CCn1nc(CC(=O)Nc2nnc(CC(=O)N3CCCC3)s2)c2ccccc2c1=O	20µM*	-1%	-6%	-2%
CCC1(C)Cc2c(sc3c2c(=O)n(-c2ccccc2)c(=O)n3C)CO1 (stereo not drawn)	3%	2%	-2%	0%
COc1ccc2nc(Nc3sc4c(c3C(N)=O)CCCC4)sc2c1	12%	2.8µM*	u	-27%
CC1=C/C(=N/O)C([C@H]2C=C(C)CC(C)(C)[C@@H]2O)C(C)(C)C1 (stereo partly drawn)	-3%	x	x	x
O=C(NCCc1ccccc1)c1ccc2nc(-c3ccco3)c(-c3ccco3)nc2c1	14µM*	u	-19%	7%
COc1ccc(OCCSc2ncc(CO)n2C)cc1	4%	-5%	3%	0%
CNC(=O)c1c(C)[nH]c(=S)c(C#N)c1-c1ccco1	14%	7.9µM*	20%	29%
N/C(=N\OC(=O)c1ccco1)c1ccccc1	-7%	-18%	-13%	22µM*
CCN(CC)c1ccc(NS(=O)(=O)c2cc3[nH]c(=O)c(=O)[nH]c3cc2C)c(C)c1	x	-26%	x	x
COc1ccc(OC)c(/C=N/n2c(-c3n[nH]c4c3CCC4)n[nH]c2=S)c1	3%	3.5µM*	3%	-10%
CC1CCN(Cc2c(O)ccc3c2O/C(=C\c2ccco2)C3=O)CC1	8.9µM*	-10%	-11%	5%
COc1ccc(/C=C2\SC(N3CCc4ccccc4C3)=NC2=O)cc1	4%	-2%	7%	2%
